CHRM1 PAM: human M1 muscarinic receptor positive allosteric modulators, primary screen, CHO-K1 cells, Fluo-8 calcium fluorescence, 1536-well; Muscarinic acetylcholine receptor M1 (Homo sapiens), P11229; CHO-K1 hM1, ACh EC20; 0% = ACh EC20, 100% = maximal ACh; activation, % at 3 µM; hit rate 0.088% among 360,000; AID 588819, 2011; in the data active = activation above about 19%, passing the limit was not always enough
Target sequence (P11229 whole entry, looked up): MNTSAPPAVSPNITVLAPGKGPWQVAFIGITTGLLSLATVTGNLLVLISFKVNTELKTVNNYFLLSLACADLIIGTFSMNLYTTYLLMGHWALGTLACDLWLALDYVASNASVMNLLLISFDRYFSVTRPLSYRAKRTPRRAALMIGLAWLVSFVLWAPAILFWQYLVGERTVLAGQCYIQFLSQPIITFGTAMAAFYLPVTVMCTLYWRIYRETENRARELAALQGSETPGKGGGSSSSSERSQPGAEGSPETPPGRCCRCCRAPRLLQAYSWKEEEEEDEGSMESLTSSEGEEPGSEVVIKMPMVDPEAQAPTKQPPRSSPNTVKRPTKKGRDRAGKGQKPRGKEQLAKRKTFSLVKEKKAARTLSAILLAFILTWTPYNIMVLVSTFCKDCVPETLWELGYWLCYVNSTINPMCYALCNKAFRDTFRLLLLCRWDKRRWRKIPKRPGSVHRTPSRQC
M1 ag: human M1 muscarinic receptor agonists, primary screen, Fluo-8 calcium fluorescence, CHO-K1 cells, HTS | CHO-K1 hM1, agonist mode; 0% DMSO, 100% acetylcholine EC100 | activation, % at 3 µM | hit rate 0.33% among 360,000 | AID 588814, 2011;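 active = activation above the run's mean compound activation plus 3 SD, cut at about 16% in these data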;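 also: peak over basal fluorescence ratio within a 140 s kinetic read after compound addition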
CHRM4 PAM: human M4 muscarinic receptor positive allosteric modulators, primary screen, CHO-K1 cells, Fluo-8 calcium fluorescence. Muscarinic acetylcholine receptor M4 (Homo sapiens), P08173. CHO-K1 hM4/Gqi5, ACh EC20; 0% = ACh EC20, 100% = maximal ACh. activation, % at 3 µM. hit rate 0.4% among 360,000;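 active = activation above its plate's cutoff, the mean activation of sample wells plus 3 SD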
M4 ag: human M4 muscarinic receptor agonists, primary screen, CHO-K1 cells, Fluo-8 calcium fluorescence. CHO-K1 hM4/Gqi5; vehicle 0%, full acetylcholine response 100%. activation, % at 3 µM. hit rate 0.14% among 360,000;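 active = activation above the run mean over all test wells plus 3 SD, cut at about 32% in these data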;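 also: peak over basal fluorescence ratio per well then scaled between controls; 0% = DMSO wells and 100% = acetylcholine at EC100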
CHRM4 antagonist: human M4 muscarinic receptor antagonists, primary screen, CHO cells, Fluo-8 calcium fluorescence; Muscarinic acetylcholine receptor M4 (Homo sapiens), P08173; CHO-hM4 cells, ACh EC80; inhibition, % at 3 µM; hit rate 0.73% among 360,000; AID 624125, 2012;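 active = inhibition above its plate's cutoff, the mean inhibition of sample wells plus 3 SD, cut at about 27% in these data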;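 also: 0% = acetylcholine EC80 with DMSO and 100% = DMSO without agonist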
M1 antag: human M1 muscarinic receptor antagonists, primary screen, CHO-K1 cells, Fluo-8 calcium fluorescence, 1536-well. inhibition, % at 3 µM. hit rate 1.3% among 360,000. CHO-K1 hM1, ACh EC80 antagonist. Muscarinic acetylcholine receptor M1 (Homo sapiens), P11229;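 active = percent inhibition above its own plate's cutoff, namely the mean of that plate's compound wells plus 3 SD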;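 also: peak over basal fluorescence ratio during 140 s after agonist addition; 0% = ACh EC80 plus DMSO and 100% = DMSO alone without agonist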
The depositor's hits bear a star. The list is not random: actives were taken first. Their share in the collection is about 2.2%.

SMILES | CHRM1 PAM | M1 ag | CHRM4 PAM | M4 ag | CHRM4 antagonist | M1 antag
CCCCC(=O)Oc1ccccc1C1SCc2cc(C)c(C)cc2CS1 | -3.6 | -4.5 | 2.6 | 0.1 | 1.2 | 6.1
C/C(CC1CC2=C(CC1(C)C)C(C)(C)CCC2)=N\NC(N)=S (configuration not stated) | 14.8 | 3.6 | 42.9* | 0.8 | 5.3 | -14.4
COc1cccc(C(C(=O)NC2CCCC2)N(C(=O)c2ccco2)c2ccc(NC(C)=O)cc2)c1OC (configuration not stated) | 17.0 | -2.8 | 20.9* | 2.4 | -8.7 | -14.5
COc1ccc(CN2CCCC(C(=O)c3cccc(C(F)(F)F)c3)C2)cc1O (configuration not stated) | -36.2 | -14.7 | -9.3 | 1.2 | 3.7 | 30.8
Cc1cc(NC(=O)c2cc([N+](=O)[O-])cc([N+](=O)[O-])c2C)no1 | 6.6 | -3.4 | 5.2 | 1.4 | -5.0 | -10.0
O=C(NCC(c1ccco1)N1CCCC1)c1cccc(S(=O)(=O)N2CCCCC2)c1 (configuration not stated) | -9.0 | -8.8 | -4.3 | 1.3 | -12.8 | 12.9
CC[C@H](C)[C@H]1CNC(=S)N1CC1CCN(CC2CCC(C)CC2)CC1 (some centres not stated) | -14.8 | -11.0 | -10.7 | 1.0 | 10.2 | 9.4
O=C(NNc1ccccc1C(F)(F)F)c1cccs1 | 5.3 | -3.6 | -11.0 | 1.6 | 2.3 | -1.2
Cc1cc(-c2cn3ccccc3n2)c(C)n1-c1ccccc1 | -18.6 | -5.5 | -22.1 | -0.2 | 41.0* | 34.4*
Cn1cc(CNC(=O)C2CCC(=O)N(Cc3ccccc3F)C2)cn1 (configuration not stated) | 25.6* | 0.9 | 20.4* | 0.1 | -11.4 | -16.3
S=c1[nH]nc(-c2ccncc2)n1/N=C/C(Cl)=C\c1ccccc1 | 0.9 | 38.9* | 25.9* | 5.0 | -16.1 | 10.6
COc1cccc(NC(=S)N(Cc2ccc(C(=O)O)cc2)Cc2ccc(OC)c(OC)c2)c1 | 9.3 | -2.2 | 19.7* | 1.0 | 8.8 | -5.1
CC(=O)c1ccc(NC(=O)CSc2nnc(NC(=O)c3ccco3)s2)cc1 | 11.5 | -0.6 | 21.4* | 0.7 | 1.0 | -13.1
Cc1cccc([C@@H]2C[C@H]3CN(Cc4cccc(Cl)c4)C(=O)[C@]34CCCN24)n1 | -25.9 | -9.9 | -14.7 | 2.4 | 15.5 | 23.3*
CCN(CC#CCC(O)(c1ccccc1)C1CCCC1)C(C)C (configuration not stated) | -21.4 | -5.0 | -14.2 | 1.7 | 92.3* | 98.7*
CC(=O)N1c2ccc(S(=O)(=O)N3CCCC3)cc2CC1C(=O)NCc1ccc(OC(C)C)cc1 (configuration not stated) | 7.5 | -1.9 | 2.4 | 4.4 | -1.1 | -13.0
CCC(CC)c1nnc(NC(=O)CCc2ccccc2)s1 | 15.3 | -0.1 | 15.1* | -0.1 | -3.8 | -6.7
CCCCCC1CC(=O)NC1(C(=O)OCC)C(=O)OCC (configuration not stated) | -22.8 | -1.0 | -3.8 | 13.2 | 8.2 | 40.0*
CCN(CC)C(=O)C1CCCN(C(=O)CCn2nnnc2CN2CCOCC2)C1 (configuration not stated) | 9.3 | -3.2 | 6.1 | 1.1 | -5.8 | -13.6
CC(=O)c1cccc(NC(=O)c2ccc(Br)o2)c1 | -1.3 | -1.7 | 16.1 | 2.5 | 28.9* | 5.8
COc1ccc(OCCCC(=O)OCC(=O)Nc2sccc2C(N)=O)cc1 | -13.1 | 2.2 | -10.2 | 23.1 | 9.1 | 22.2
CC1CCCN(Cc2ccc(OCc3ccccc3)cc2)C1 (configuration not stated) | -30.3 | -8.6 | -17.2 | 4.2 | 37.5* | 72.6*
Cc1ccccc1-c1nc(NCCN(C)C)nc2ccsc12 | -29.1 | -8.1 | -13.1 | 0.8 | 55.6* | 88.2*
Cc1nnc(NC(=O)c2cccc(S(=O)(=O)N3CCN(C)CC3)c2)s1 | 4.7 | -1.5 | 4.5 | 0.2 | 5.4 | -13.2
Cc1cc2cc(CNC(=O)c3ccc(S(=O)(=O)N(C)C)cc3)ccc2n1C | -26.1 | -11.9 | -6.5 | 2.3 | -2.8 | 30.1*
SMILES | CHRM1 PAM | M1 ag | CHRM4 PAM | M4 ag | CHRM4 antagonist | M1 antag
C=CCN(CC=C)C(=O)CN1C(=O)NC(c2ccccc2)(c2ccccc2)C1=O | 6.3 | 1.8 | 17.8* | 3.2 | -36.5 | -17.9
Cn1c(SCC(=O)Nc2ccc3cn[nH]c3c2)nnc1-c1cccs1 | -3.2 | -2.6 | -1.9 | 6.4 | 1.2 | 6.1
CCCCCCCC[n+]1cccc2c3ccccc3ccc21 | -23.2 | -4.4 | -24.7 | 0.4 | 64.6* | 97.9*
CC12CCC(=O)N1C(C(=O)Nc1nc(-c3ccccc3Cl)cs1)CS2 (configuration not stated) | -0.2 | -2.6 | -6.2 | 4.6 | 11.7 | -1.5
CN(C)c1cccc2cccc(N(C)C)c12 | 3.6 | -4.7 | -2.7 | 0.2 | -4.6 | -8.9
O=C(Nc1ccc(Cl)c(C(F)(F)F)c1)c1ccncc1 | -9.2 | -1.2 | -11.4 | 29.1 | -6.5 | 18.3
Cc1ccccc1OCC(O)Cn1c(=N)n(Cc2ccccc2)c2ccccc21 (configuration not stated) | -5.0 | 12.6 | -28.3 | 25.2 | 27.4* | 18.0
Cc1cc(/C=N/n2cnnc2)c(C)n1-c1ccc(OCc2ccc(Cl)cc2)cc1 | -15.1 | -0.4 | -11.9 | 5.1 | 30.2* | 37.5
O=C(CCn1c(=O)oc2ccccc21)N1CCN(c2ccccc2Cl)CC1 | 8.6 | -2.9 | 4.2 | 3.0 | -6.6 | -9.7
CCC(Sc1nc(N)cc(=O)[nH]1)C(=O)Nc1cc(C)on1 (configuration not stated) | 16.4 | -8.1 | 25.8* | 2.2 | -14.2 | -11.6
Cn1c(=O)c2c(nc(NCc3ccco3)n2C/C=C/c2ccccc2)n(C)c1=O | -10.1 | -0.3 | -7.2 | 2.6 | 11.5 | 31.8*
COc1ccc(C2(C(=O)Nc3ccc(OC)cc3OC)CCCC2)cc1 | 6.2 | -7.1 | -5.3 | 0.7 | -5.2 | -7.3
Cc1onc(-c2c(Cl)cccc2Cl)c1C(=O)N1CCCc2ccccc21 | 1.9 | -7.9 | -3.0 | 0.8 | 7.9 | -6.5
N#Cc1nc(-c2ccc(OCc3ccccc3)cc2)oc1N1CCC(C(N)=O)CC1 | 2.6 | -4.8 | 7.3 | 0.3 | 0.7 | -0.9
COc1ccc(S(=O)(=O)N(CC(=O)NCc2cccnc2)C2CCCCC2)cc1OC | 1.7 | -1.9 | -9.3 | 8.2 | -4.0 | -3.7
Cc1ccc(NC(=O)CCC(=O)Nc2nnc(C3CCCCC3)s2)cc1 | 12.3 | -0.1 | 19.8* | 0.3 | 0.0 | -9.5

From PubChem
